SMARCA2 activ: SMARCA2 (BRM) function activators, primary screen, cell-based, luminescence, high throughput; MG213 cells, MMTV-luciferase reporter, dexamethasone, overnight; activation, % at 9.1 µM; 1% of 370,000 active; AID 652017, 2013; in the data active = activation above about 7.8%
ABCB6 inh 2: ABCB6 transporter inhibitors, primary screen, K562-ABCB6 cells, flow cytometry, MLPCN library. fluorescence ratio to DMSO, % at 10 µM. K562-ABCB6 porphyrin accumulation, 1 h; stronger effect = lower value. ATP-binding cassette sub-family B member 6 (Homo sapiens), Q9NP58. 0.19% of 360,000 active;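 active = fluorescence ratio to DMSO below 75%, the collection mean minus 3 SD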;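 note: signal is porphyrin accumulated inside mitochondria; lower ratio means ABCB6 inhibition with less porphyrin fluorescence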
Target sequence (Q9NP58 whole entry, looked up): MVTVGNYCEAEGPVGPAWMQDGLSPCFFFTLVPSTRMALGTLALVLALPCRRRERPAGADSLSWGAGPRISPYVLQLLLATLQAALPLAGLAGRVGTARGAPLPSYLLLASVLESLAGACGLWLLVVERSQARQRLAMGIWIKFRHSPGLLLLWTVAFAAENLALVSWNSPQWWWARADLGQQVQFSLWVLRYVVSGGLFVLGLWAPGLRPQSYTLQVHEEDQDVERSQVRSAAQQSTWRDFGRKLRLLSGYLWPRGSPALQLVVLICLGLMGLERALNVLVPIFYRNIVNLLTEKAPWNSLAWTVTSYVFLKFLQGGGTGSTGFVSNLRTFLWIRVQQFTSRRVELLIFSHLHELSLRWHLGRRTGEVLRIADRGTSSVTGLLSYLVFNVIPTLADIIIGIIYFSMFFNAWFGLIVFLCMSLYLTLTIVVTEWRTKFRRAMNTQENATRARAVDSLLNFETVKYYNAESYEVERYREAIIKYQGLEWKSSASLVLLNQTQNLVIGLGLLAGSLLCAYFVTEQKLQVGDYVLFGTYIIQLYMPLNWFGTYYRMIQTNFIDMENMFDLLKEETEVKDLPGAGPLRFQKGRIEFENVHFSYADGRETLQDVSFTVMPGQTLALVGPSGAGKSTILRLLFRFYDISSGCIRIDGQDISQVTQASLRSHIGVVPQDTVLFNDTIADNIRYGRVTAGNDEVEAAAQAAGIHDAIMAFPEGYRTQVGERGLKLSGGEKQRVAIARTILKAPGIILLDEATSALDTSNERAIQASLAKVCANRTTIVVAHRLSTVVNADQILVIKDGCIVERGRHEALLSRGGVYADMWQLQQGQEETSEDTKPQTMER
MsrA inhibitor: bovine MsrA enzyme inhibitors, primary screen, biochemical, absorbance, HTS; Methionine sulfoxide reductase A (Bos taurus); purified bovine MsrA, absorbance read-out; inhibition, % at 15.5 µM; 0.75% of 360,000 active; in the data active = inhibition above about 4.5%
MsrA act: bovine MsrA enzyme activators, primary screen, biochemical, absorbance, HTS; 0.3% of 360,000 active; AID 602163, 2012; purified bovine MsrA, absorbance read-out; activation, % at 10.6 µM; Methionine sulfoxide reductase A (Bos taurus); in the data active = activation above about 7.5%
SMARCA2 act conf: SMARCA2 (BRM) function activators, confirmation, cell-based, luminescence, triplicate. shares compounds with SMARCA2 activ. MG213 cells, MMTV-luciferase with dexamethasone, overnight; MG213 cells expressing E1A, Rb sequestered; DMSO wells 0%, reference activator 100%. activation, % at 9.1 µM. 30% of 3,500 active. AID 652260, 2013;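 active = activation above its plate's cutoff, the mean activation of tested wells plus 3 SD, cut at about 7.9% in these data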
VP16 Luc act: GAL4-VP16 luciferase reporter activation, counter-screen for SMARCA2 (BRM) activator project, cell-based, pG5luc, luminescence, high throughput; shares compounds with SMARCA2 activ; activation, % at 9.1 µM; 41% of 3,500 active; HEK293 GAL4-VP16 pG5luc reporter; scaled: DMSO wells 0%, SAHA wells 100%; AID 686939, 2013;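 active = activation above the solvent-only control well mean plus 3 SD, averaged across control plates, cut at about 5.2% in these data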
Of the large screens only hits and unclear results are named; the others gave an inactive call (follow-up assays come after a bar, where shown). Only some compounds are listed: those with a hit (about 2.1% of all), similar ones and a draw of the others.

Cc1ccc(NC(=O)C2CCN(S(=O)(=O)c3ccc(C(C)(C)C)cc3)CC2)cc1S(=O)(=O)N1CCOCC1	SMARCA2 activ 8.4 | SMARCA2 act conf inactive | VP16 Luc act inactive
CSc1ccccc1C(=O)Nc1cc(C)cc(C)c1	SMARCA2 activ 9.3 | SMARCA2 act conf inactive | VP16 Luc act inactive
CCOC(=O)C1=NOC(C(=O)NC2CCCC2)(C(=O)c2ccc(OC)cc2)C1 (stereo not drawn)	none (no result: ABCB6 inh 2, MsrA inhibitor, MsrA act)
COc1ccccc1NS(=O)(=O)c1ccc2oc(N)nc2c1	SMARCA2 activ 10.6 | SMARCA2 act conf inactive | VP16 Luc act inactive
Cc1cccc(OCC(=O)O/N=C(\N)c2ccccn2)c1C	SMARCA2 activ 9.2 | SMARCA2 act conf 10.1 | VP16 Luc act 7.0
O=[N+]([O-])c1cccc(-c2ccc(C(=S)N3CCN(c4ccc(F)cc4)CC3)o2)c1	SMARCA2 activ 9.1 | SMARCA2 act conf inactive | VP16 Luc act inactive
CCC(C)NC(=O)CSc1nnc(-c2cc(OC)c(OC)c(OC)c2)o1 (stereo not drawn)	none (no result: ABCB6 inh 2, MsrA inhibitor, MsrA act)
COc1cc(-c2nc3ccccn3c2/N=C/c2ccccc2)ccc1O	none
CC(C)(O)[C@H]1Cc2cc3ccc(=O)oc3cc2O1	SMARCA2 activ 9.1 | SMARCA2 act conf 11 | VP16 Luc act 6.2
COc1ccc2c(c1OC)C(=O)N(c1cccc(C(F)(F)F)c1)C2	SMARCA2 activ 8.5 | SMARCA2 act conf inactive | VP16 Luc act 8.9
CC(=O)CC[C@@H]1CC[C@]2(CCCN(S(=O)(=O)C3CCCCC3)C2)O1	none (no result: ABCB6 inh 2, MsrA inhibitor, MsrA act)
COc1ccc(Cn2cc(CN3[C@H](Cc4ccccc4)COc4cc(Br)ccc4S3(=O)=O)nn2)cc1	none (no result: ABCB6 inh 2, MsrA inhibitor, MsrA act)
CCCCCN(C(=O)CCC(=O)OCC(=O)N(CC)c1ccccc1)c1c(N)n(CCCC)c(=O)[nH]c1=O	none
CN(Cc1ccccc1)S(=O)(=O)c1cccc(C(=O)OCc2ccc(Oc3ccccc3)cc2)c1	none (no result: ABCB6 inh 2, MsrA inhibitor, MsrA act)
CCOC(=O)c1cnc(SCC(=O)c2ccc(C)cc2)nc1N	none
Cc1sc2nc(SCC(=O)Nc3ccc(Cl)c(C(=O)O)c3)[nH]c(=O)c2c1C	SMARCA2 activ 8.8 | SMARCA2 act conf 9.2 | VP16 Luc act 8.9
CCOC(=O)C1CCN(S(=O)(=O)c2ccc(OC)c(OC)c2)CC1	none
C[C@@H]1/C=C/CC(=O)N[C@H](c2cccc(Br)c2)[C@H](C)/C=C/CC(=O)N[C@@H]1c1cccc(Br)c1	none (no result: ABCB6 inh 2, MsrA inhibitor, MsrA act)
CC(=O)c1cc(-c2cc(C(=O)O)cc([N+](=O)[O-])c2)c(=O)n2c1CCC2	none (no result: ABCB6 inh 2, MsrA inhibitor, MsrA act)
COc1ccc(CCNC(=O)c2csc3c2CCCC3)cc1OC	none
COc1ccc(OC)c(C2C(C#N)=C(N)N(N(C)C)C3=C2C(=O)CC(C)(C)C3)c1 (stereo not drawn)	none
N/C(=N\OC(=O)/C=C/c1ccccc1)c1ccccn1	none
CSc1nsc(SCC(=O)Nc2ccccc2)n1	SMARCA2 activ 8.8 | SMARCA2 act conf inactive | VP16 Luc act inactive
CCc1ccc(CNC(=O)C(=O)NCC2CCCO2)cc1 (stereo not drawn)	none
O=C(Nc1ccc(S(=O)(=O)N2CCOCC2)cc1)C1CC1	none
CCSc1nnc(CCNC(=O)OC(C)(C)C)o1	SMARCA2 activ 9.5 | SMARCA2 act conf inactive | VP16 Luc act inactive
Clc1cccc(/C=N/Nc2ncnc3ccccc23)c1	SMARCA2 activ 10.0 | SMARCA2 act conf 14.2 | VP16 Luc act 14.6
Cc1nn(-c2ccccc2)c(C)c1C(=O)NCCc1ccc(Cl)cc1	none
CCN(CC)C(=O)CC[C@H]1CC[C@]2(CCCN(Cc3ccccc3)C2)O1	none (no result: ABCB6 inh 2, MsrA inhibitor, MsrA act)
CN(C)CCNC(=O)c1cccc2nc3cccc(F)c3nc12	SMARCA2 activ 51.8 | SMARCA2 act conf 194.0 | VP16 Luc act 14.1
O=C(Cc1ccccc1)NC1CCCCN(Cc2ccc(Cl)cc2)C1=O (stereo not drawn)	none (no result: ABCB6 inh 2, MsrA inhibitor, MsrA act)
O=C(CSc1nnc(-c2ccc(O)cc2)o1)Nc1ccccc1	SMARCA2 activ 8.6 | SMARCA2 act conf 11 | VP16 Luc act 8.1
CC(C)(C)CC(=O)O/N=C(\N)c1ccccn1	SMARCA2 activ 10.5 | SMARCA2 act conf 8.8 | VP16 Luc act inactive

Bioassay records deposited in PubChem by several laboratories.
